Source: PubChem BioAssay

What was measured:
[1] = test system: Human papillomavirus type 1a protein E7 (residues 44-93); assay: small molecules binding HPV E7 44-93 – biochemical, small-molecule microarray, residues 44-93, 635 nm fluorescence, primary screen (AID 1108); details: fluorescence 635 nm, higher = more signal;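 also: E7 fragment applied at 1 µg/mL in TBST for 1 h at 4 C; score combines spot fluorescence with its signal to noise ratio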
[2] = hepatitis C replication reporter changes, two-sided – Huh7 cells, luciferase reporter, HCV replication inhibitor project, primary screen (AID 1109); details: Huh7 HCV replicon luciferase reporter, 48 h; higher = more signal;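 also: huh7 hepatoma cells harbouring a luciferase neomycin HCV replicon reporter; luciferase luminescence as measure of HCV replicon replication; test concentration not given here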
[3] = molecular target: Left-right determination factor 2 (Homo sapiens) (UniProt O00292); assay: small molecules binding LEFTY2 protein – biochemical, small-molecule microarray, 635 nm fluorescence scan, primary screen (AID 1110); details: higher = more signal
[4] = molecular target: Calmodulin-1 (Homo sapiens) (UniProt P0DP23); assay: small molecules binding calmodulin-1 with EGTA – biochemical, small-molecule microarray, Cy5-labelled CALM1, profiling panel (AID 1111); details: Cy5-CALM1 binding fluorescence, higher = more signal;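 also: labelled calmodulin applied in Tris saline Tween buffer holding calcium plus EGTA and DTT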
[5] = molecular target: Calmodulin-1 (Homo sapiens) (UniProt P0DP23); assay: small molecules binding Ca-loaded calmodulin-1 – biochemical, small-molecule microarray, Cy5-labelled CALM1, plus calcium, artefact control for SMM control-protein annotation, profiling panel (AID 1112); details: Cy5-CALM1 binding fluorescence, higher = more signal;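 also: score merges spot fluorescence with signal to noise from triplicate slides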
[6] = probe aWnt5a binding to arrayed compounds – biochemical, biotinylated probe, 635/667 nm fluorescence, primary screen (AID 1113); details: small-molecule microarray, higher = more signal;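 also: score merges 667 nm fluorescence intensity with signal-to-noise per printed feature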
[7] = probe aShh binding to arrayed compounds – biochemical, biotinylated probe, 635/667 nm fluorescence, primary screen (AID 1114); details: small-molecule microarray, higher = more signal;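 also: probe is biotin-labelled aShh protein from a stem cell growth factor screen; measures binding of labelled protein to compounds printed on the slide; score merges feature fluorescence at 667 nm with signal-to-noise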
[8] = probe aNog binding to arrayed compounds – biochemical, biotinylated probe, 635/667 nm fluorescence, primary screen (AID 1115); details: small-molecule microarray, higher = more signal;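 also: probe is biotinylated aNog protein used at 0.15 µg/mL for 1 h at 4 C; z-score combines 667 nm fluorescence of each spot with its signal to noise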
[9] = molecular target: Torsin-1A-interacting protein 1 (Homo sapiens) (UniProt Q5JTV8); assay: compound microarray binding of lysate hLAP1 – cell lysate, small-molecule microarray, COS7 lysate, 635/667 nm fluorescence, primary screen (AID 1116); details: 635 nm fluorescence, higher = more signal
[10] = molecular target: Alpha-bungarotoxin (Bungarus multicinctus) (UniProt P60615); assay: compounds binding labelled alpha-BTX control protein – biochemical, small-molecule microarray, Alexa647 label, 635/667 nm fluorescence, artefact control for SMM control protein annotation, profiling panel (AID 1117); details: alpha-BTX-A647 binding fluorescence, higher = more signal
Alpha-bungarotoxin (Bungarus multicinctus), sequence (P60615 whole entry, looked up): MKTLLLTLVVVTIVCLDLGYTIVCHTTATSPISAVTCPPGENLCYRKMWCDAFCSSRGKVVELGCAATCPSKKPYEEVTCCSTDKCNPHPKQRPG

Left-right determination factor 2 (Homo sapiens), sequence (O00292 whole entry, looked up): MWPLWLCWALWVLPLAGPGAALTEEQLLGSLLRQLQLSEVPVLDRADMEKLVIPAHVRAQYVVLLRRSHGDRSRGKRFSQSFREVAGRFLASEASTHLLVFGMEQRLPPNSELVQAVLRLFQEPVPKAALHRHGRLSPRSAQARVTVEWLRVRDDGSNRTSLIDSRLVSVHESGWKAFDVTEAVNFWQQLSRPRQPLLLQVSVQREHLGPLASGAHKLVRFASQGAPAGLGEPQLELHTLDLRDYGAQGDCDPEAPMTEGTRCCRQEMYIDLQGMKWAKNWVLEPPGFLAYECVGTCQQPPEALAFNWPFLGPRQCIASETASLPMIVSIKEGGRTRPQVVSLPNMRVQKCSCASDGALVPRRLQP
Torsin-1A-interacting protein 1 (Homo sapiens), sequence (Q5JTV8 whole entry, looked up): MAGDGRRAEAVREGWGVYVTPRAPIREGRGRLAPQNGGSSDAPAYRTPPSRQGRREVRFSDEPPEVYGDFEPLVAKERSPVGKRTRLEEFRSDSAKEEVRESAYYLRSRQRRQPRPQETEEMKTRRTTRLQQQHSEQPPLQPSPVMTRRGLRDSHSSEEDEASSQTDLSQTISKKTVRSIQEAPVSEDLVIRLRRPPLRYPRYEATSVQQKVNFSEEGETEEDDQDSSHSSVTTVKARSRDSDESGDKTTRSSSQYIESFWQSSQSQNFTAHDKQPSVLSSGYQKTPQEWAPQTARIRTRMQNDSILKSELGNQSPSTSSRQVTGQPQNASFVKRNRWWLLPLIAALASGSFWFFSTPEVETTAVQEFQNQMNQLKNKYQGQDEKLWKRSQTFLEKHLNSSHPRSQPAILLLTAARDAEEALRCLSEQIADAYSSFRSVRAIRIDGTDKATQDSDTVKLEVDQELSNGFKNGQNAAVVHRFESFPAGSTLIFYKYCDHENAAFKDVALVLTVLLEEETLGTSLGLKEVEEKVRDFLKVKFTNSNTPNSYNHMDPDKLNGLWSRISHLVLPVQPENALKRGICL

Row | SMILES | composite z-score [1] | z-score [2] | composite z-score [3] | composite z-score [4] | composite z-score [5] | composite z-score [6] | composite z-score [7] | composite z-score [8] | composite z-score [9] | composite z-score [10]
1 | COC(=O)Cn1c(C(=O)N(C)C)cc2c1C[C@H]1CN(C(=O)c3ccccc3)[C@@](Cc3ccccc3)(C(=O)OC)[C@@H]21 | -1.8 | -0.0967 | 0.103 | 0.371 | -0.198 | 0.0077 | 0.253 | -0.354 | -0.878 | 0.195
2 | C=CC[C@]1(C(=O)NCC(O)CO)N=C(c2ccc(OCCCO)cc2)O[C@H]1c1ccccc1CN=[N+]=[N-] (stereo not given in full) | 0.551 | -1.06 | -0.696 | 1.34 | 0.262 | 0.0181 | -0.0146 | -0.516 | 3.34 | 0.138
3 | COc1ccc([Si](C)(C)[C@H]2[C@H](CC(=O)N(CCO)Cc3ccccc3)O[C@@]3(C(=O)N(Cc4ccc(N5C(=O)c6cccc7cccc5c67)cc4)c4ccccc43)[C@@H]2C)cc1 | 1.28 | -3.78 | 0.544 | 0.605 | 0.103 | 0.0495 | 0.19 | 0.945 | 0.869 | 0.753
4 | CC(C)N1CC=CC23O[C@@H]4/C=C\CCCOC(=O)C4[C@H]2C(=O)N(C(C)CO)[C@@H]3C1=O (stereo not given in full) | -0.7 | 0.314 | -0.794 | -0.814 | -0.242 | -0.308 | -0.167 | -0.356 | -0.401 | -0.393
5 | COc1cccc(C)c1NC(=O)O[C@H]1[C@H](OC(=O)Nc2ccc3c(c2)OCO3)[C@H](OC(=O)Nc2ccc3c(c2)OCO3)[C@@H](OC)O[C@@H]1CO | 1.47 | -0.466 | 0.262 | 1.6 | -0.406 | 0.122 | 0.715 | 0.351 | 0.305 | 1.57
6 | CC(=O)NCCCC[C@@H]1NC(=O)[C@H]2C[C@@H](C(=O)NCCCCCN)[C@@H](c3ccc(O)cc3)N2C1=O | 1.36 | 0.199 | 0.777 | 0.536 | 0.973 | -0.1 | -0.0211 | -0.221 | 0.852 | 0.988
7 | O=C1NC(=O)C2C1C=CC(C(O)C(c1ccccc1)c1ccccc1)N2Nc1ccccn1 (stereo not given) | -1.31 | -0.246 | 0.702 | -0.67 | 0.295 | 0.278 | -0.119 | 0.328 | 1.63 | -0.143
8 | COC(=O)C(CC#Cc1ccc2c(c1)[C@]1(C(=O)N2)[C@H](C(N)=O)[C@H]2C(=O)O[C@H](c3ccccc3)[C@H](c3ccccc3)N2[C@@H]1c1ccccc1OCCO)C(=O)OC | 1.47 | -3.34 | 0.205 | 0.534 | 0.237 | -0.0721 | -0.291 | -0.0604 | 1.87 | 1.19
9 | C=CCC(OC(C)=O)[C@@H]1[C@@H](N(Cc2ccc(-c3ccccc3)cc2)C(=O)Cc2ccc(OC)cc2)c2cc(OCCCO)ccc2N1C(=O)c1ccc2ccccc2c1 (stereo not given in full) | 0.242 | -0.856 | 0.215 | 0.106 | 0.335 | -0.122 | -0.153 | -0.57 | 0.748 | 0.284
10 | COCCOC(=O)N1C(=O)[C@@]2(c3cc(C#CCCO)ccc31)[C@H](c1ccc(O)cc1)N1[C@H](c3ccccc3)[C@H](c3ccccc3)OC(=O)[C@H]1[C@@H]2C(=O)NC[C@H](O)c1ccccc1 | 0.495 | -1.02 | 0.285 | 0.212 | 0.0658 | -0.027 | 0.204 | 1.05 | 0.981 | 0.367
11 | CC(C)C[C@@H]1NC(=O)[C@H]2C[C@@H](C(=O)O)[C@@H](c3cccc(OCCO)c3)N2C1=O | -0.239 | 2.62 | 0.779 | -0.418 | -0.2 | -0.0704 | -0.0289 | -0.0503 | 0.884 | 0.209
12 | COCCCNC(=O)[C@@]1(Cc2ccccc2I)c2ccccc2C(=O)N(Cc2ccccc2OC)[C@H]1c1ccc(CO)cc1 | 1.39 | -2.08 | -0.43 | 0.0345 | 0.0879 | -0.248 | -0.0146 | -0.537 | -0.013 | 0.101
13 | COc1ccc(NN2C(C(O)c3ccc(F)cc3)C=CC3C(=O)N(C4CCCCC4)C(=O)C32)cc1 (stereo not given) | 1.44 | -0.502 | 0.14 | 1.08 | 0.722 | 0.0919 | 0.108 | 1.03 | 0.297 | 1.37
14 | CC1C2C(CCCO)=CC(C3C(=O)N(C(N)=O)C(=O)C23)N1Cc1cccc(OC(F)(F)F)c1 (stereo not given) | 0.0396 | -1.07 | 0.246 | 0.366 | 0.41 | -0.096 | 0.13 | 0.528 | 1.26 | 1.32
15 | O=C1O[C@H](c2ccccc2)[C@H](c2ccccc2)N2[C@H]1[C@@H](C(=O)O)[C@]1(C(=O)Nc3ccccc31)[C@H]2c1ccc(OCCO)cc1 | 1.45 | 0.042 | -0.242 | 1.58 | 0.5 | -0.0977 | -0.187 | -0.574 | 0.811 | 0.968
16 | COc1ccc(CCNC(=O)[C@@]2(c3ccc([N+](=O)[O-])cc3)CC(=O)N(C3CCCCC3)[C@@H]2c2ccc(CO)cc2I)cc1 | 0.535 | -2.57 | 0.497 | 0.529 | 0.113 | -0.0643 | 0.108 | 0.639 | 0.733 | 0.201
17 | CCCCN1CC=CC23O[C@@H]4/C=C\CCCOC(=O)C4[C@H]2C(=O)N(CCCCCCO)[C@@H]3C1=O (stereo not given in full) | 0.528 | 0.284 | -1.53 | -1.12 | -0.439 | -0.152 | 0.0639 | -0.346 | 3.21 | -1.09
